Results from PubChem BioAssay (NCI).
This is part of a sample that, as a whole, favours compounds with a hit. Of some 83,000 tested, about 20% had one in any assay.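 Each cell line was grown in a 96-well plate and treated with one concentration of compound for 48 hours. Values below 10 were considered active.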 Unmarked numbers belong to inactive results. Active and inactive are the calls of the source.

Tests used:
Test in all cases: NCI-60 one-dose screen, 48 h (100 = growth as untreated, 0 = no growth, -100 = all killed)
Settings in all cases: 10 µM
NCI-H23 lung = test system: NCI-H23 lung
NCI-H226 lung = test system: NCI-H226 lung
NCI-H322M lung = test system: NCI-H322M lung
HOP-62 NSCLC = test system: HOP-62 NSCLC
NCI-H460 lung = test system: NCI-H460 lung
HOP-92 NSCLC = test system: HOP-92 NSCLC
NCI-H522 lung = test system: NCI-H522 lung
A549/ATCC NSCLC = test system: A549/ATCC NSCLC
786-0 renal = test system: 786-0 renal
COLO 205 colon = test system: COLO 205 colon

Question: Which growth (NCI-H23 lung) does the source give for `O=C(c1ccc(O)cc1)c1ccc(O)cc1` here?
Answer: 106%

Question: And the growth (NCI-H226 lung)?
Answer: 98.1%

Question: And the growth (NCI-H322M lung)?
Answer: 95.3%

Question: And the growth (HOP-62 NSCLC)?
Answer: 97.8%

Question: And the growth (NCI-H460 lung)?
Answer: 108%

Question: And the growth (HOP-92 NSCLC)?
Answer: 98%

Question: What about the growth (NCI-H522 lung) of the same molecule?
Answer: 95.8%

Question: What about the growth (A549/ATCC NSCLC) of the same molecule?
Answer: 96.9%

Question: What about the growth (786-0 renal) of the same molecule?
Answer: 98.8%

Question: And the growth (COLO 205 colon)?
Answer: 108%

Question: Which results are given for `COc1cc2c(cc1O)CC[C@@H]1C2CC[C@@]2(C)C1CC[C@@H]2O` (stereo not given in full)?
Answer: growth (NCI-H23 lung): 406%; growth (NCI-H226 lung): 57.7%; growth (NCI-H322M lung): 53.5%; growth (HOP-62 NSCLC): 33.3%; growth (NCI-H460 lung): 8.58% (active); growth (HOP-92 NSCLC): 79.8%; growth (NCI-H522 lung): 1.84% (active); growth (A549/ATCC NSCLC): 13.9%; growth (786-0 renal): 36%; growth (COLO 205 colon): 82.5%

Question: Which growth (NCI-H23 lung) does the source give for `CCOc1ccc(I)cc1` here?
Answer: 96.7%

Question: What about the growth (NCI-H226 lung) of the same molecule?
Answer: 103%

Question: And the growth (NCI-H322M lung)?
Answer: 120%

Question: What about the growth (HOP-62 NSCLC) of the same molecule?
Answer: 107%

Question: And the growth (NCI-H460 lung)?
Answer: 108%

Question: What about the growth (HOP-92 NSCLC) of the same molecule?
Answer: 90.3%

Question: What about the growth (NCI-H522 lung) of the same molecule?
Answer: 105%

Question: What about the growth (A549/ATCC NSCLC) of the same molecule?
Answer: 104%

Question: What about the growth (786-0 renal) of the same molecule?
Answer: 109%

Question: What about the growth (COLO 205 colon) of the same molecule?
Answer: 111%

Question: For `CN(C)CCN(C)CC(C)(C)C(=O)/C=C/c1ccc(Cl)cc1`, which growth (NCI-H23 lung) is on record?
Answer: 5.94% (active)

Question: And the growth (NCI-H226 lung)?
Answer: -3.14% (active)

Question: What about the growth (NCI-H322M lung) of the same molecule?
Answer: 5.34% (active)

Question: What about the growth (HOP-62 NSCLC) of the same molecule?
Answer: 3.79% (active)

Question: What about the growth (NCI-H460 lung) of the same molecule?
Answer: -14.9% (active)

Question: And the growth (HOP-92 NSCLC)?
Answer: -24.9% (active)

Question: And the growth (NCI-H522 lung)?
Answer: -62.6% (active)

Question: And the growth (A549/ATCC NSCLC)?
Answer: 8.12% (active)

Question: And the growth (786-0 renal)?
Answer: -22.5% (active)

Question: And the growth (COLO 205 colon)?
Answer: -86.5% (active)

Question: What does the source list for `Cc1cc(N)ccc1-c1ccc(N)cc1C`?
Answer: growth (NCI-H23 lung): 92.8%; growth (NCI-H226 lung): 102%; growth (NCI-H322M lung): 104%; growth (HOP-62 NSCLC): 89.9%; growth (NCI-H460 lung): 104%; growth (HOP-92 NSCLC): 47.6%; growth (NCI-H522 lung): 96.9%; growth (A549/ATCC NSCLC): 92.8%; growth (786-0 renal): 101%; growth (COLO 205 colon): 103%

Question: Which results are given for `CCOC(=O)C(C#N)Cc1ccccc1` (stereo not given)?
Answer: growth (NCI-H23 lung): 105%; growth (NCI-H226 lung): 112%; growth (NCI-H322M lung): 116%; growth (HOP-62 NSCLC): 116%; growth (NCI-H460 lung): 117%; growth (HOP-92 NSCLC): 101%; growth (NCI-H522 lung): 111%; growth (A549/ATCC NSCLC): 109%; growth (786-0 renal): 109%; growth (COLO 205 colon): 123%

Question: What does the source list for `N=c1c(C(=O)OCc2ccccc2)ncc(CCl)n1O`?
Answer: growth (NCI-H23 lung): 100%; growth (NCI-H226 lung): 92.9%; growth (NCI-H322M lung): 98.6%; growth (HOP-62 NSCLC): 95.7%; growth (NCI-H460 lung): 99.4%; growth (HOP-92 NSCLC): 97.3%; growth (NCI-H522 lung): -43.4% (active); growth (A549/ATCC NSCLC): 101%; growth (786-0 renal): 81.6%; growth (COLO 205 colon): 116%

Question: How did the growth (NCI-H23 lung) turn out when `CC(C)COC(=O)COC(=O)OCCOCCOC(=O)OCC(=O)OCC(C)C` was run?
Answer: 100%

Question: What about the growth (NCI-H226 lung) of the same molecule?
Answer: 100%

Question: And the growth (NCI-H322M lung)?
Answer: 118%

Question: And the growth (HOP-62 NSCLC)?
Answer: 98.1%

Question: And the growth (NCI-H460 lung)?
Answer: 114%

Question: What about the growth (HOP-92 NSCLC) of the same molecule?
Answer: 95.7%

Question: What about the growth (NCI-H522 lung) of the same molecule?
Answer: 95.9%

Question: And the growth (A549/ATCC NSCLC)?
Answer: 109%

Question: What about the growth (786-0 renal) of the same molecule?
Answer: 103%

Question: What about the growth (COLO 205 colon) of the same molecule?
Answer: 117%

Question: How did the growth (NCI-H23 lung) turn out when `CCOC(=O)C1=C(C)NC(=O)NC1c1cccs1` (stereo not given) was run?
Answer: 98.4%

Question: What about the growth (NCI-H226 lung) of the same molecule?
Answer: 110%

Question: And the growth (NCI-H322M lung)?
Answer: 111%

Question: And the growth (HOP-62 NSCLC)?
Answer: 109%

Question: What about the growth (NCI-H460 lung) of the same molecule?
Answer: 118%

Question: And the growth (HOP-92 NSCLC)?
Answer: 107%

Question: And the growth (NCI-H522 lung)?
Answer: 101%

Question: What about the growth (A549/ATCC NSCLC) of the same molecule?
Answer: 94.8%

Question: What about the growth (786-0 renal) of the same molecule?
Answer: 106%

Question: What about the growth (COLO 205 colon) of the same molecule?
Answer: 107%

Question: What does the source list for `O/N=C/c1ccc(O)cc1O`?
Answer: growth (NCI-H23 lung): 105%; growth (NCI-H226 lung): 108%; growth (NCI-H322M lung): 117%; growth (HOP-62 NSCLC): 101%; growth (NCI-H460 lung): 109%; growth (HOP-92 NSCLC): 92%; growth (NCI-H522 lung): 86%; growth (A549/ATCC NSCLC): 91.4%; growth (786-0 renal): 108%; growth (COLO 205 colon): 111%

Question: With `c1ccc(/C(=N\N=C(/c2ccccc2)c2cccs2)c2cccs2)cc1` as the molecule, how does the growth (NCI-H23 lung) read?
Answer: 97.3%

Question: What about the growth (NCI-H226 lung) of the same molecule?
Answer: 89.3%

Question: What about the growth (NCI-H322M lung) of the same molecule?
Answer: 83.1%

Question: And the growth (HOP-62 NSCLC)?
Answer: 102%

Question: And the growth (NCI-H460 lung)?
Answer: 105%

Question: What about the growth (HOP-92 NSCLC) of the same molecule?
Answer: 92%

Question: And the growth (NCI-H522 lung)?
Answer: 83.1%

Question: And the growth (A549/ATCC NSCLC)?
Answer: 105%

Question: And the growth (786-0 renal)?
Answer: 84.8%

Question: And the growth (COLO 205 colon)?
Answer: 99.3%

Question: `Nc1nc(N)c2cc(S(=O)(=O)c3cccc(C(F)(F)F)c3)ccc2n1` was tested. Which growth (NCI-H23 lung) did it give?
Answer: 53.5%

Question: And the growth (NCI-H226 lung)?
Answer: 69.2%

Question: What about the growth (NCI-H322M lung) of the same molecule?
Answer: 52.1%

Question: And the growth (HOP-62 NSCLC)?
Answer: 76.6%

Question: What about the growth (NCI-H460 lung) of the same molecule?
Answer: 16.8%

Question: And the growth (HOP-92 NSCLC)?
Answer: 55.7%

Question: And the growth (NCI-H522 lung)?
Answer: 63.9%

Question: What about the growth (A549/ATCC NSCLC) of the same molecule?
Answer: 15.9%

Question: What about the growth (786-0 renal) of the same molecule?
Answer: 38.1%

Question: And the growth (COLO 205 colon)?
Answer: 62.5%

Question: Which results are given for `O=[N+]([O-])c1ccc(Sc2ccncn2)c([N+](=O)[O-])c1`?
Answer: growth (NCI-H23 lung): 60%; growth (NCI-H226 lung): 55.3%; growth (NCI-H322M lung): 106%; growth (HOP-62 NSCLC): 92.4%; growth (NCI-H460 lung): 99.3%; growth (HOP-92 NSCLC): 103%; growth (NCI-H522 lung): -62.2% (active); growth (A549/ATCC NSCLC): 122%; growth (786-0 renal): 69.7%; growth (COLO 205 colon): 27%

Question: How did the growth (NCI-H23 lung) turn out when `Cc1ccc(C)n1-c1ccsc1C(=O)NNC(=O)CCl` was run?
Answer: 85.1%

Question: What about the growth (NCI-H226 lung) of the same molecule?
Answer: 80.1%

Question: And the growth (NCI-H322M lung)?
Answer: 99.7%

Question: What about the growth (HOP-62 NSCLC) of the same molecule?
Answer: 101%

Question: And the growth (NCI-H460 lung)?
Answer: 101%

Question: What about the growth (HOP-92 NSCLC) of the same molecule?
Answer: 97.4%

Question: What about the growth (NCI-H522 lung) of the same molecule?
Answer: 79.5%

Question: What about the growth (A549/ATCC NSCLC) of the same molecule?
Answer: 96.6%

Question: What about the growth (786-0 renal) of the same molecule?
Answer: 80.4%

Question: And the growth (COLO 205 colon)?
Answer: 122%
